According to the supplement of paper PMC4371806:
Over roughly 1,600 compounds, “plate-normalized OD600 growth (mean of duplicates)” has its median near 0.31; the lowest 2% begin near 0.23. The list comes from a sample in which the lowest values are over-represented; it also holds similar structures and randomly drawn compounds.

System: Escherichia coli BW25113
Test: plate-normalized OD600 growth (mean of duplicates) (OD600 (normalized)); higher = more growth (less inhibition)
Details: 10 µM
Procedure: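 E. coli BW25113 in LB (100 µl, 96-well, no shaking) was exposed to 10 µM of each compound (here the ChemBridge subset of a ~30,000-member library) and grown at 37°C for 24 h or 15°C for 48 h, in duplicate. Growth was read as OD600 and the duplicate ODs were normalized across screening plates to correct plate-to-plate variation.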

Row | Compound | plate-normalized OD600 growth (temperature: 15°C, 48 h) | plate-normalized OD600 growth (temperature: 37°C, 24 h)
1 | CCN(CC)CCN(C)C/C=C/c1ccccc1 | 0.208 | 0.608
2 | COc1ccccc1NS(=O)(=O)c1ccc(Cl)cc1 | 0.256 | 0.651
3 | Nc1ccc(Cl)cc1SCC(=O)O | 0.242 | 0.599
4 | N#CC1=C(N)NC(SCC(=O)Nc2ccc(Br)cc2)=C(C#N)C12CCCCC2 | 0.252 | 0.586
5 | NC1CCCc2c1[nH]c1ccc([N+](=O)[O-])cc21 (configuration not stated) | 0.173 | 0.552
6 | O=C(O)Cn1c2ccccc2c2cc([N+](=O)[O-])ccc21 | 0.226 | 0.625
7 | O=C1CCCc2occ(-c3ccc([N+](=O)[O-])cc3)c21 | 0.253 | 0.634
8 | Cc1ccc(S(=O)(=O)CCSc2cccc(C(=O)Nc3ccccc3)c2)cc1 | 0.243 | 0.633
9 | CCN(CC)CCCOc1ccc(C)cc1 | 0.255 | 0.632
10 | Nc1nc(-c2ccco2)nc(-c2ccco2)n1 | 0.272 | 0.646
11 | CC(=O)Nc1ccc2oc(-c3cccc(I)c3)nc2c1 | 0.235 | 0.614
12 | CCCC(=O)NC(c1ccccc1)c1ccccc1 | 0.265 | 0.637
13 | COc1ccccc1NS(=O)(=O)c1ccc(C(C)(C)C)cc1 | 0.254 | 0.618
14 | Cn1cc(/C=C/c2nc3ccccc3c(=O)[nH]2)c2ccccc21 | 0.248 | 0.604
15 | Cc1cc(C)n(C(=O)c2ccccc2Br)n1 | 0.226 | 0.655
16 | C=CCSc1nc(O)c(CC)c(=O)n1-c1ccccc1 | 0.233 | 0.62
17 | CC(C)(C)NC(=O)c1ccccc1C(=O)NC(C)(C)C | 0.263 | 0.63
18 | CCCc1noc2c1C(=O)CC(C)(C)C2 | 0.261 | 0.622
19 | CCOC(=O)N1CCN(Cc2ccc(N(C)C)cc2)CC1 | 0.219 | 0.58
20 | O=C1CCCc2c1nc(-c1cccc([N+](=O)[O-])c1)n2O | 0.224 | 0.596
21 | CC1(C)CC(=O)C2=C(C1)Nc1ccccc1NC2c1cc2c(cc1[N+](=O)[O-])OCO2 (configuration not stated) | 0.225 | 0.606
22 | CC(=O)Nc1ccc(-c2cc(-c3ccc(NC(C)=O)cc3)nc(-c3ccccc3)n2)cc1 | 0.246 | 0.587
23 | Nc1nc2sc3c(c2cc1C(=O)N1CCOCC1)CCCC3 | 0.253 | 0.625
24 | N#C/C(=C\c1ccc(Br)o1)c1nc(-c2ccccc2)cs1 | 0.246 | 0.6

Row | Compound | plate-normalized OD600 growth (temperature: 15°C, 48 h) | plate-normalized OD600 growth (temperature: 37°C, 24 h)
25 | Cc1ccc(C(C)NC(=O)c2ccccc2)c(C)c1 (configuration not stated) | 0.267 | 0.619
26 | O=C(NCC1CCCO1)c1ccc2c(c1)OCO2 (configuration not stated) | 0.243 | 0.615
27 | Cc1onc(-c2ccccc2Cl)c1C(=O)NCc1ccc2c(c1)OCO2 | 0.261 | 0.619
28 | CSc1nc2sc3c(c2c(=O)n1C)CCCC3 | 0.246 | 0.618
29 | O=C(/C=C/c1ccc(-c2cc(Cl)ccc2Cl)o1)c1ccco1 | 0.25 | 0.612
30 | O=C(O)c1ccc2c(c1)C(=O)N(c1c[nH]c(=O)[nH]c1=O)C2=O | 0.239 | 0.592
31 | O=C(c1sc2ccccc2c1Cl)N1CCN(CCN2C(=O)C3C4C=CC(C4)C3C2=O)CC1 (configuration not stated) | 0.243 | 0.611
32 | N#Cc1c(N)nc2c(c1-c1ccco1)CCCCCC2 | 0.249 | 0.615
33 | O=C(Nc1ccc(Br)cc1)c1cccnc1 | 0.244 | 0.633
34 | O=S(=O)(c1ccc(Cl)c(Cl)c1)N1CCCCC1 | 0.252 | 0.619
35 | CN(CCc1ccccn1)Cc1ccc(Cl)c(Cl)c1 | 0.222 | 0.622
36 | CCOc1ccc(NC(=O)CC2Nc3ccccc3NC2=O)cc1 (configuration not stated) | 0.273 | 0.648
37 | CCOC(=O)N1CCN(Cc2c(F)cccc2F)CC1 | 0.263 | 0.656
38 | Cc1ccccc1C(=O)N1CCCCC1CO (configuration not stated) | 0.294 | 0.624
39 | COc1ccc(C(C)=O)cc1Cc1c(O)nc(SC)[nH]c1=O | 0.247 | 0.629
40 | COc1ccccc1N1C(=O)CC(N2CCN(c3ccc([N+](=O)[O-])cc3)CC2)C1=O (configuration not stated) | 0.282 | 0.637
41 | N#Cc1ccc(-c2cccs2)[nH]c1=O | 0.236 | 0.644
42 | CC(=O)c1sc(N2N=C(c3ccccc3)CC2c2ccccc2)nc1C (configuration not stated) | 0.254 | 0.656
43 | C=CCNC(=O)c1ccc(CN2CCc3ccccc3C2)cc1 | 0.217 | 0.6
44 | CC(C)NCC(=O)NC12CC3CC(CC(C3)C1)C2 | 0.266 | 0.656
45 | Cc1cc([N+](=O)[O-])nn1CC(=O)NCC(C)C | 0.264 | 0.617
46 | CCOC(=O)N1CCN(Cc2ccccc2Cl)CC1 | 0.244 | 0.621
47 | Cc1nc(-c2ccccc2)cc(N2CCCC2)n1 | 0.253 | 0.616
48 | Fc1ccc(CN2CCN(c3ccccn3)CC2)c(F)c1 | 0.244 | 0.601

Row | Compound | plate-normalized OD600 growth (temperature: 15°C, 48 h) | plate-normalized OD600 growth (temperature: 37°C, 24 h)
49 | Cc1n[nH]c(=O)c2cc3c(C)n[nH]c(=O)c3cc12 | 0.259 | 0.622
50 | Cc1cc(NO)nc(-c2ccc(Br)cc2)n1 | 0.221 | 0.622
51 | CCN(CC)CCCOc1ccc([N+](=O)[O-])cc1 | 0.246 | 0.624
52 | COc1cc(OC)cc(C(=O)Nc2cccc(C)c2C)c1 | 0.253 | 0.63
53 | Brc1ccc(CN2CCN(Cc3ccc4c(c3)OCO4)CC2)s1 | 0.262 | 0.639
54 | COc1ccc(CNCCC2CCOC(C)(C)C2)cc1 (configuration not stated) | 0.263 | 0.65
55 | Cc1[nH]n(-c2ccccc2)c(=O)c1C=O | 0.224 | 0.605
56 | CCOc1cc(/C=C(\C#N)c2nc(-c3ccc(OC)cc3)cs2)ccc1O | 0.262 | 0.615
57 | Cc1nc(N)sc1-c1csc(Nc2ccc(O)cc2)n1 | 0.239 | 0.621
58 | Cc1c(C(=O)NC2CCCC2)cccc1[N+](=O)[O-] | 0.252 | 0.636
59 | c1ccc(CCN2CCC(N3CCOCC3)CC2)cc1 | 0.239 | 0.618
60 | COc1ccc(-c2cn3ccccc3n2)cc1F | 0.229 | 0.633
61 | O=C(c1ccc([N+](=O)[O-])o1)N1CCN(c2cccc(Cl)c2)CC1 | 0.212 | 0.611
62 | Fc1ccccc1OCCCCN1CCCCC1 | 0.214 | 0.61
63 | COc1ccc(N2C(=O)CC(N3CCN(c4ccc(F)cc4)CC3)C2=O)cc1 (configuration not stated) | 0.24 | 0.59
64 | CC1(C)CC(n2c(NN)nc3c(c2=O)C2(CCCCC2)Cc2ccccc2-3)CCO1 (configuration not stated) | 0.255 | 0.631
65 | C=CCNc1nc(-c2ccncc2)cs1 | 0.236 | 0.589
66 | CCN(C(=O)Cc1ccccc1)C1CCCCC1 | 0.221 | 0.606
67 | CCc1ccc(-c2csc(Nc3cccc(OC)c3)n2)cc1 | 0.222 | 0.604
68 | CCCCOC(=O)Nc1nnc(CCc2ccccc2)s1 | 0.265 | 0.623
69 | CCN(CC)CCOc1ccccc1Br | 0.233 | 0.621
70 | O=c1[nH]c2nonc2nc1Nc1ccccc1 | 0.245 | 0.603
71 | Cc1ccccc1OCCCCN1CCCCC1 | 0.265 | 0.623
